From PubChem BioAssay (NCI)
Compounds without any hit were thinned out: in the full panel of roughly 83,000, 20% have a hit.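 Negative percent growth values reflect cell death: -40 means 40% of the cells present at the start died, and -100 means all died.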 Calls of active or inactive are those of the source. The calls were made as follows: active = growth percent below 10; inactive = the rest.

Tests used:
Test in all cases: NCI-60 one-dose screen, 48 h (100 = growth as untreated, 0 = no growth, -100 = all killed)
Settings in all cases: 10 µM unless noted
[1] = test system: HCT-15 colon
[2] = test system: HT29 colon
[3] = test system: SNB-75 CNS
[4] = test system: SNB-19 CNS
[5] = test system: U251 CNS
[6] = test system: PC-3 prostate
[7] = test system: SK-MEL-5 melanoma
[8] = test system: UACC-62 melanoma
[9] = test system: LOX IMVI melanoma
[10] = test system: SK-MEL-28 melanoma
[11] = test system: SK-MEL-2 melanoma
[12] = test system: EKVX NSCLC
[13] = test system: UO-31 renal
[14] = test system: TK-10 renal
[15] = test system: ACHN renal
[16] = test system: CAKI-1 renal
[17] = test system: A498 renal
[18] = test system: CCRF-CEM leukemia
[19] = test system: MOLT-4 leukemia
[20] = test system: SN12C renal

Measured: growth

O=C1OCC2=C1C(c1cccc(F)c1)c1cc3c(cc1N2CCO)CCC3 (centres undefined)
active: [1] 7.86% | [2] 5% | [7] -1.4% | [17] 5.8% | [18] 5.27%
inactive: [3] 29.6% | [4] 23.9% | [5] 14.3% | [6] 24.2% | [8] 42% | [9] 16.2% | [10] 54.7% | [11] 27% | [12] 40.9% | [13] 37.8% | [14] 57.5% | [15] 22.8% | [16] 32.5% | [19] 11.4%

CCOC(=O)C#Cc1c(CC(=O)OCC)nnn1[C@H]1O[C@@H](CO)[C@@H]2OC(C)(C)O[C@@H]21
inactive: [2] 29.2% | [3] 76.4% | [4] 97.7% | [5] 96.9% | [6] 89.4% | [7] 97.2% | [8] 84.8% | [9] 47.3% | [10] 86.6% | [11] 101% | [12] 99.5% | [20] 87.1% | [14] 48.8% | [17] 111% | [18] 11.7% | [19] 50.1%
active: [1] -12.8% | [15] -49.4% | [16] -88.4%

CCCC1Cc2cc(-n3nc(C)c4c3CC(C)(C)CC4=O)cc(NC3CCC(O)CC3)c2C(=O)N1 (centres undefined)
inactive: [1] 26.1% | [2] 11.6% | [3] 66.6% | [4] 50% | [5] 41.5% | [6] 42.8% | [7] 40.7% | [10] 31.5% | [11] 48.7% | [12] 62.8% | [13] 28.9% | [14] 38.2% | [15] 29.3% | [16] 30.4% | [17] 37.6% | [18] 35% | [19] 16.8%
active: [8] 6.33% | [9] 5.91%

CCOc1ccc(N2C(=O)CCSC2=S)cc1
inactive: [1] 101% | [2] 106% | [3] 90.5% | [4] 94.7% | [5] 102% | [6] 93.3% | [7] 98.9% | [8] 91.9% | [9] 96.5% | [10] 108% | [11] 102% | [12] 95.5% | [13] 85.5% | [14] 96.3% | [15] 101% | [16] 96.4% | [17] 102% | [18] 108% | [19] 104%

COc1cc(/C=C2\C(=O)N(CCOc3cc(O)c4c(=O)cc(-c5ccccc5)oc4c3)c3ccccc32)cc(OC)c1O
inactive: [1] 28% | [2] 136% | [3] 44.9% | [4] 65.3% | [5] 39.7% | [6] 76.2% | [7] 68.1% | [8] 24.6% | [9] 36.7% | [10] 83.6% | [11] 74.1% | [12] 83.2% | [13] 63.5% | [14] 109% | [15] 66.9% | [16] 59.3% | [17] 127% | [18] 49.6% | [19] 51.8%

COc1ccc(-c2nc3cc(C(=O)NC4CCCCC4)ccc3n2C2CCCCC2)cc1
inactive: [1] 21.5% | [2] 38.3% | [3] 91.6% | [4] 109% | [5] 91.5% | [6] 95.8% | [7] 65.3% | [8] 95.3% | [9] 76.9% | [10] 100% | [11] 92.4% | [12] 69.2% | [13] 82.6% | [14] 91.5% | [15] 87% | [16] 89.2% | [17] 103% | [18] 94.4% | [19] 74.5%

COc1ccc(C(=O)/C=C/c2ccc(Cl)cc2)cc1S(N)(=O)=O
inactive: [1] 26.3% | [2] 43.6% | [3] 82.5% | [4] 14% | [5] 32% | [7] 85.7% | [8] 46.4% | [9] 10.6% | [10] 97.8% | [11] 80.3% | [12] 87.3% | [20] 15.4% | [14] 70% | [15] 58.4% | [16] 74.9% | [17] 84.6%
active: [6] -55.6% | [18] -18.3% | [19] -5.39%

CC1=NC(=S)NC(c2ccccc2)/C1=C1/CC(c2ccccc2O)NN1 (centres undefined)
inactive: [1] 97.3% | [2] 105% | [3] 80.7% | [4] 94.2% | [5] 103% | [6] 95% | [7] 102% | [8] 97.8% | [9] 101% | [10] 104% | [11] 108% | [12] 95.7% | [13] 73.1% | [14] 138% | [15] 101% | [16] 84.8% | [17] 93.8% | [18] 99.1% | [19] 99.9%

C(=N\Nc1nnc2n1N=C(c1ccccc1)CS2)/c1ccc(OCc2ccccc2)cc1
inactive: [1] 97.4% | [2] 114% | [3] 108% | [4] 102% | [5] 97.6% | [6] 76.2% | [7] 82.9% | [8] 89.8% | [9] 95.8% | [10] 104% | [11] 104% | [12] 101% | [13] 79.5% | [14] 98.2% | [15] 112% | [16] 107% | [17] 108% | [18] 97.2% | [19] 92.8%

CCOC(=O)c1c(C)nc2c(c1N)C(=O)C(=O)N2CCc1ccc(OC)c(OC)c1
inactive: [1] 33.3% | [2] 39.6% | [3] 67% | [4] 84.8% | [5] 57.7% | [6] 58.9% | [7] 44.9% | [8] 64.8% | [9] 76.9% | [10] 80.9% | [11] 75.5% | [12] 57.6% | [20] 89.1% | [14] 70.8% | [15] 74% | [16] 60.2% | [17] 55.5% | [18] 75.1% | [19] 57.3%

COc1ccc(-c2cc(-c3ccc(Cl)cc3)c(C#N)c(=O)n2CCCCC(=O)NO)cc1
active: [9] -14.3% | [16] -13.2%
inactive: [1] 20.9% | [2] 83.9% | [3] 76.7% | [4] 78% | [5] 69.7% | [6] 70.6% | [7] 39.1% | [8] 87.1% | [10] 79.3% | [11] 88% | [12] 71.9% | [20] 68.7% | [14] 70.4% | [15] 34.6% | [17] 95.4% | [18] 63.9% | [19] 80.6%

COC(=O)c1nc(-c2ccccc2)oc1S(=O)(=O)NCC(c1ccc(Cl)cc1)N1CCCCC1 (centres undefined)
active: [18] -19.2% | [19] 1.79%
inactive: [1] 49.1% | [2] 45.8% | [3] 79% | [4] 81.1% | [5] 59.6% | [6] 58.3% | [7] 86% | [8] 85.5% | [9] 43.9% | [10] 99.7% | [11] 93.8% | [12] 104% | [13] 61.2% | [14] 67.3% | [15] 68.2% | [16] 49.4% | [17] 96.4%

Cc1ccc(C23CCC(=O)N2CCc2cncn23)cc1 (centres undefined)
inactive: [1] 98.9% | [2] 98.3% | [3] 111% | [4] 97.7% | [5] 97.2% | [6] 95% | [7] 98.8% | [8] 95.8% | [9] 105% | [10] 106% | [11] 107% | [12] 104% | [20] 99% | [14] 91.7% | [15] 105% | [16] 107% | [17] 96.8% | [18] 95.1% | [19] 104%

COc1ccc(NC(=O)c2ccc(Cl)cc2Cl)cc1
inactive: [1] 94% | [2] 100% | [3] 89.9% | [4] 104% | [5] 92.2% | [6] 98.8% | [7] 92.3% | [8] 96.3% | [9] 98.2% | [10] 105% | [11] 106% | [12] 89.1% | [20] 101% | [14] 88.3% | [15] 117% | [16] 95.7% | [17] 72.6% | [18] 106% | [19] 107%

COc1cc(/C=C/c2cc(/C=C/c3ccc(O)c(OC)c3)n(C(=O)Nc3ccc(C)cc3C)n2)ccc1O
active: [1] 3.84% | [2] -38.5% | [3] -30.5% | [4] 2.45% | [5] -12.3% | [6] -10.8% | [7] -83.4% | [8] -48.5% | [9] -29.8% | [10] 5.57% | [11] -27.2% | [12] -14.7% | [20] 0.467% | [15] 5.29% | [16] -36.6% | [17] -14.7% | [18] 1.54% | [19] -20.7%
inactive: [14] 15.9%

c1ccc(Cn2cc3c(c2)-c2nc(Nc4ccccc4)ncc2CC3)cc1
active: [18] 2.85% [100 µM]
inactive: [1] 116% [100 µM] | [2] 117% [100 µM] | [3] 63.7% [100 µM] | [4] 84.1% [100 µM] | [5] 69.1% [100 µM] | [6] 72.8% [100 µM] | [7] 79.4% [100 µM] | [8] 82.7% [100 µM] | [9] 85.6% [100 µM] | [10] 92.5% [100 µM] | [11] 92.6% [100 µM] | [12] 72.1% [100 µM] | [13] 93% [100 µM] | [14] 72.8% [100 µM] | [15] 81.8% [100 µM] | [16] 59.2% [100 µM] | [17] 105% [100 µM] | [19] 107% [100 µM]
